# Experimental data from PubChem BioAssay (Tox21).
# Values without a mark were called inactive. Records with an inconclusive call do not appear. Where a call stands in place of a potency, no number is given. Calls of active or inactive are those of the source. Unless noted, calls come from the whole dose curve; as a rule, active = well fitted curve in the direction sought with a large enough effect in the repeat runs; inconclusive = weak or mixed curves; inactive = no such curve, though single readings can be large; an effect the other way counts as inactive or inconclusive.
# What was measured:
# [1] = qHTS assay to identify small molecule agonists of the estrogen receptor alpha (ER-alpha) signaling pathway in the presence of an antagonist - cell viability counter screen (AID 1259386);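 note: series mostly up to about 92 µM; cells exposed to compounds for 22 h at 37 °C before the viability read; nearly all actives have a fitted effect of over 30% in size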
# Outline: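 The test measures whether compounds kill ER-alpha reporter cells (VM7Luc4E2) under antagonist co-treatment (ICI-182,780, 10.0nM). Fluorescence from CellTiter-Fluor is read after a 22hr exposure.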
# [2] = molecular target: Progesterone receptor (Homo sapiens) (UniProt P06401); test: qHTS assay to identify small molecule agonists of the progesterone receptor (PR) signaling pathway (AID 1346784; calls by dose curve; note: nearly all actives have a fitted effect of over 30% in size)
# Outline: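 PR-UAS-bla HEK 293T cells carrying a UAS-driven beta-lactamase reporter were seeded in medium with 2% charcoal-stripped FBS, preincubated 6 hr at 37C, then exposed to compounds in DMSO for 16 hr; agonism was read by LiveBLAzer B/G FRET fluorescence.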
# [3] = molecular target: Progesterone receptor (Homo sapiens) (UniProt P06401); test: qHTS assay to identify small molecule antagonists of the progesterone receptor (PR) signaling pathway (AID 1346795; active = well fitted inhibition curve with a large enough effect in the signal ratio in the repeat runs, not every such curve was filed as active; the % refers to the signal ratio)
# Outline: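 PR-UAS-bla HEK293T cells carrying a UAS-driven beta-lactamase reporter were plated in medium with 2% charcoal-stripped FBS and rested 6 hr at 37C. Compounds were added with 1 nM R5020 (final) for 16 hr, then FRET substrate loaded 2 hr at room temperature.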
# [4] = qHTS assay to identify small molecule antagonists of the progesterone receptor (PR) signaling pathway - cell viability counter screen (AID 1346798); note: series mostly up to about 92 µM; nearly all actives have a fitted effect of over 50% in size
# Outline: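 PR-UAS-bla HEK293T cells in medium with 2% charcoal-stripped FBS were treated with compounds plus R5020 for 16 hr at 37C. Cell viability was then read by CellTiter-Glo luminescence after 30 min at room temperature in the same wells.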
# [5] = qHTS assay to identify small molecule agonists of the progesterone receptor (PR) signaling pathway - cell viability counter screen (AID 1346799; calls by dose curve; note: nearly all actives have a fitted effect of over 45% in size)
# Outline: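 PR-UAS-bla HEK293T cells, 3,000 per well in medium with 2% charcoal-stripped FBS, were preincubated 6 hr at 37C, then exposed to compounds for 16 hr; viability was read as CellTiter-Glo luminescence after 30 min at room temperature.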
# [6] = qHTS assay to identify small molecule antagonists of the TGF-beta/Smad signaling pathway - cell viability counter screen (AID 1346824); note: nearly all actives have a fitted effect of over 50% in size
# Outline: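 Cytotoxicity counter-screen run in the same wells as the beta-lactamase Smad reporter read: CellTiter-Glo luminescence after 30 min at room temperature. HEK 293T SBE-bla cells had 5 hr compound exposure at 37 C with TGF-beta1 (0.25 ng/mL stock).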
# [7] = qHTS assay to identify small molecule agonists of the TGF-beta/Smad signaling pathway - cell viability counter screen (AID 1346829); note: top concentration of the series differs between compounds; nearly all actives have a fitted effect of over 45% in size
# Outline: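 Tox21 qHTS format: SBE-bla HEK 293T cells treated with DMSO-dissolved compounds for 5 hr; CellTiter-Glo luminescence after 30 min at room temperature.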
# [8] = molecular target: Thyrotropin-releasing hormone receptor (Homo sapiens) (UniProt P34981); test: qHTS assay to identify small molecule antagonists of the thyrotropin-releasing hormone receptor (TRHR) signaling pathway (AID 1346877; active = well fitted inhibition curve with a large enough effect in the repeat runs, not every such curve was filed as active; note: series mostly up to about 51 µM)
# Outline: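 Overnight-plated (18 h, 37 °C) HEK293 cells expressing TRHR were dye-loaded 2 h, treated with compound, then stimulated with TRH at 1 nM final. Fluorescence intensity was captured every second for 3 min.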
# [9] = molecular target: Thyrotropin-releasing hormone receptor (Homo sapiens) (UniProt P34981); test: qHTS assay to identify small molecule agonists of the thyrotropin-releasing hormone receptor (TRHR) signaling pathway (AID 1346891; calls by dose curve; note: series mostly up to about 58 µM)
# Outline: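 TRHR-expressing HEK293 cells were plated 18 h at 37 °C/5% CO2, loaded with calcium dye 2 h at 37 °C, then given compound in DMSO; fluorescence was read kinetically for 3 min at 1 s intervals.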
# [10] = Human pregnane X receptor (PXR) small molecule agonists, qHTS cell viability counter screen (AID 1346977); note: nearly all actives have a fitted effect of over 50% in size
# Outline: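 PXR-Luc HepG2 cells in medium with 5% charcoal-stripped FBS were pre-incubated 5hr, then exposed to compounds for 24hr at 37C. Viability was read in the same wells by CellTiter-Fluor fluorescence, reagent added after 23hr with a 1hr incubation.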
# [11] = Caspase-3/7 induction in HepG2 cells by small molecules, qHTS assay (AID 1346978); note: nearly all actives have a fitted effect of over 15% in size
# Outline: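 Caspase-3/7 induction was measured by Caspase-Glo 3/7 luminescence (30 min, room temperature) after a 17 hr compound exposure of wild-type HepG2 cells seeded at 2,000 per well and pre-incubated 5 hr.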
# [12] = Caspase-3/7 induction in CHO-K1 cells by small molecules, qHTS cell viability counter screen (AID 1346979); note: nearly all actives have a fitted effect of over 35% in size
# Outline: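 Wild-type CHO-K1 cells were seeded at 1,500 per well, rested 5hr at 37 C, then exposed to compounds in DMSO. After 16hr, CellTiter-Fluor reagent was added and fluorescence read 1hr later as the viability measure.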
# [13] = Caspase-3/7 induction in CHO-K1 cells by small molecules, qHTS assay (AID 1346980); note: nearly all actives have a fitted effect of over 15% in size
# Outline: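 Luminescent Caspase-Glo 3/7 read (30min, room temperature) quantified apoptosis induction. Cells were wild-type CHO-K1, treated with compound for 17hr at 37 C and 5% CO2.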
# [14] = Caspase-3/7 induction in HepG2 cells by small molecules, qHTS cell viability counter screen (AID 1346981); note: series mostly up to about 92 µM; nearly all actives have a fitted effect of over 30% in size
# Outline: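 Treatment of HepG2 cells with DMSO-delivered compounds ran 16 hr at 37 C following a 5-hr pre-incubation of 2,000 cells/well. CellTiter-Fluor fluorescence, read after 1 hr, served as the viability measure in a qHTS format.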
# [15] = molecular target: Nuclear receptor subfamily 1 group I member 2 (Homo sapiens) (UniProt O75469); test: Human pregnane X receptor (PXR) small molecule agonists, qHTS assay (AID 1346982); note: nearly all actives have a fitted effect of over 35% in size
# Outline: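 Stable HepG2 line reporting PXR-mediated CYP3A4 expression via luciferase. Treatment: 24 hr with compounds in DMSO at 37 C. Detection: ONE-Glo luminescence.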
# [16] = molecular target: Acetylcholinesterase (Homo sapiens) (UniProt P22303); test: Acetylcholinesterase (AChE) small molecule antagonists: colormetric cell-based qHTS assay (AID 1347395; calls by dose curve; note: nearly all actives have a fitted effect of over 30% in size; note: potency is the fitted concentration of half-maximal effect)
# Outline: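 SH-SY5Y cells, plated overnight at 37 C, were exposed to compounds for 30 min at 37 C and 5% CO2. Acetylthiocholine plus DTNB was then added, and thiocholine from endogenous AChE was quantified colorimetrically after 90 min at 37 C.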
# [17] = qHTS assay to identify small molecule agonists of the TGF-beta/Smad signaling pathway (AID 1346859; active = well fitted activation curve with a large enough effect in the signal ratio in the repeat runs, not every such curve was filed as active; the % refers to the signal ratio; note: series mostly up to about 77 µM)
# Outline: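 HEK 293T cells stably carrying a beta-lactamase reporter driven by the Smad binding element were seeded overnight, exposed to DMSO-dissolved compounds for 5 hr at 37 C, 5% CO2, then loaded with FRET substrate for 2 hr at room temperature.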
# [18] = molecular target: Nuclear receptor subfamily 1 group I member 2 (Rattus norvegicus) (UniProt Q9R1A7); test: Rat pregnane X receptor (rPXR) activation by small molecules, qHTS assay (AID 1346983); conditions: rPXR luciferase reporter cells, One-Glo luminescence, 24 h; stronger effect = higher value; note: nearly all actives have a fitted effect of over 20% in size
# Outline: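 Luminescent readout (One-Glo luciferase, 30 min room temperature) followed 24 hr compound treatment at 37 C of rPXR cells plated 2,000 per well and preincubated 5hr; qHTS format with compounds delivered in DMSO.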
# [19] = molecular target: Nuclear receptor subfamily 1 group I member 2 (Homo sapiens) (UniProt O75469); test: CYP3A4 induction through human pregnane X receptor (PXR) by small molecules, qHTS assay (AID 1346984); note: nearly all actives have a fitted effect of over 40% in size
# Outline: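 After 24 h at 37C with compound, DPX-2 cells (HepG2, co-transfected PXR response element and CYP3A4 promoter-luciferase) got 3uM final P450-Glo Luciferin-IPA for 3 h; One-Glo luminescence followed.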
# [20] = molecular target: Nuclear receptor subfamily 1 group I member 2 (Homo sapiens) (UniProt O75469); test: Human pregnane X receptor (PXR) activation by small molecules, qHTS assay (AID 1346985); note: nearly all actives have a fitted effect of over 40% in size
# Outline: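 DPX-2 cells (HepG2 co-transfected with a PXR response element and a CYP3A4-promoter luciferase construct) were seeded at 2,000 per well, rested 5 hr at 37C, then exposed to DMSO-dissolved compounds for 24 hr. Activation was read as luciferase luminescence.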
# Chain of Thyrotropin-releasing hormone receptor (Homo sapiens) (P34981 whole entry, looked up): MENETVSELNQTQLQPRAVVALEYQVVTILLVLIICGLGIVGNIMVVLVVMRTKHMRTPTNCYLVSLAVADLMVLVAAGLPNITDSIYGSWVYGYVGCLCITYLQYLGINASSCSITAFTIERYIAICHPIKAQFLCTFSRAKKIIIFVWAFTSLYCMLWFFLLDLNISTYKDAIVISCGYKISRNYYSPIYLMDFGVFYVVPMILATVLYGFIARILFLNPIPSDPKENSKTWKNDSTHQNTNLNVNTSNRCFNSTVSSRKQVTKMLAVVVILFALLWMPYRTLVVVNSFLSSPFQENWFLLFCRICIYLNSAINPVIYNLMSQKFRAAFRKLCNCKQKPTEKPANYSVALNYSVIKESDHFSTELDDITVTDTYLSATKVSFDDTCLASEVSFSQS
# Chain of Nuclear receptor subfamily 1 group I member 2 (Homo sapiens) (O75469 whole entry, looked up): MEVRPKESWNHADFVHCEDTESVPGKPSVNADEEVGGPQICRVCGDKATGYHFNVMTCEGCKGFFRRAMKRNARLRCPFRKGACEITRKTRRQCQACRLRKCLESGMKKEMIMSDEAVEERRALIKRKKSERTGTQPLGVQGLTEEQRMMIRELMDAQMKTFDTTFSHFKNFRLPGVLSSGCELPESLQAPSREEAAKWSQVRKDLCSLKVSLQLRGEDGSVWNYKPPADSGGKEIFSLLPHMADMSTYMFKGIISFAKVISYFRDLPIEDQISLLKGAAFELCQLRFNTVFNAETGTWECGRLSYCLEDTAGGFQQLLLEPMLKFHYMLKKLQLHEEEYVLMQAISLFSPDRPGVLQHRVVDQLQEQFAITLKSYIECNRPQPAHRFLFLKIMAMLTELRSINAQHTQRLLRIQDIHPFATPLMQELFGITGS
# Chain of Acetylcholinesterase (Homo sapiens) (P22303 whole entry, looked up): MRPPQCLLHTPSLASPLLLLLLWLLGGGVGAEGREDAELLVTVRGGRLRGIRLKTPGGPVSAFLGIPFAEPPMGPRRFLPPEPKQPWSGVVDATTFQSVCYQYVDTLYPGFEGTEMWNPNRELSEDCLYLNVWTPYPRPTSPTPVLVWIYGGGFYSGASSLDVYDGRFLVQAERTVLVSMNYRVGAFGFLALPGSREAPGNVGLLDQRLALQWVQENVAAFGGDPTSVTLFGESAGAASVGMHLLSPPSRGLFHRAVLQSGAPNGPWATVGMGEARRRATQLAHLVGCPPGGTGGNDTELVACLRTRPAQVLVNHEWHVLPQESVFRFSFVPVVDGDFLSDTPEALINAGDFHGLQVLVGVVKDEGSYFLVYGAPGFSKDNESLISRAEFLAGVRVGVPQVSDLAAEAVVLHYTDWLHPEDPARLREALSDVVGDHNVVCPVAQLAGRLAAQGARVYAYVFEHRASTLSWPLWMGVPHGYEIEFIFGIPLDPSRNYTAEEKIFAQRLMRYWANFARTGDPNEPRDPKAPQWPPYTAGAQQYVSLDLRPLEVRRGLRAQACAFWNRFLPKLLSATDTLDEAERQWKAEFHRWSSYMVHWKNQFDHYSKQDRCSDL
# Chain of Progesterone receptor (Homo sapiens) (P06401 whole entry, looked up): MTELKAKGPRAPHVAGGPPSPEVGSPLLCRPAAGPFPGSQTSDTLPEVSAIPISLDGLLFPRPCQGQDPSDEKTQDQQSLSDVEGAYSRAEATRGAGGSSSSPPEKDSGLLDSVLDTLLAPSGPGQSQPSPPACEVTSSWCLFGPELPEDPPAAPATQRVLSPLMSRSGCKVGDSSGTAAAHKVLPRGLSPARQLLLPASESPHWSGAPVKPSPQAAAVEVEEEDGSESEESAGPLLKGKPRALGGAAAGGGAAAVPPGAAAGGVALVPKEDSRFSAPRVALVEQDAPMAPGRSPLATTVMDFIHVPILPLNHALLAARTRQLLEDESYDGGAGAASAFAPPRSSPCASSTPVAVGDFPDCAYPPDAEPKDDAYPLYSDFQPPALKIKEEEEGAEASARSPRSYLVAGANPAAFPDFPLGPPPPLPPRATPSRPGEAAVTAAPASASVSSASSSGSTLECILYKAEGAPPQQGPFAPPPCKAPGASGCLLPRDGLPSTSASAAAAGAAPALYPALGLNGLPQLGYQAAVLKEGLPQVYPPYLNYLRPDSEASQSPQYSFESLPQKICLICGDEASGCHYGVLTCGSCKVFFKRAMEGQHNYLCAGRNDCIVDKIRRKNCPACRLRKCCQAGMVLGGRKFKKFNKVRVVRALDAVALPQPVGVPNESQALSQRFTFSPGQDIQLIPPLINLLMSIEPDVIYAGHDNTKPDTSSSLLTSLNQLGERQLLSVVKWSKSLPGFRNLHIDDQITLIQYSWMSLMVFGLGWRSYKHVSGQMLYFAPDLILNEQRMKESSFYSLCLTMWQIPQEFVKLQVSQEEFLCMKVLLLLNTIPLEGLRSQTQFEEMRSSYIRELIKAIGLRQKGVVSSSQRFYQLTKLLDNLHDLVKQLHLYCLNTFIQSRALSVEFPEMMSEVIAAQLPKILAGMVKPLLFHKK
# Chain of Nuclear receptor subfamily 1 group I member 2 (Rattus norvegicus) (Q9R1A7 whole entry, looked up): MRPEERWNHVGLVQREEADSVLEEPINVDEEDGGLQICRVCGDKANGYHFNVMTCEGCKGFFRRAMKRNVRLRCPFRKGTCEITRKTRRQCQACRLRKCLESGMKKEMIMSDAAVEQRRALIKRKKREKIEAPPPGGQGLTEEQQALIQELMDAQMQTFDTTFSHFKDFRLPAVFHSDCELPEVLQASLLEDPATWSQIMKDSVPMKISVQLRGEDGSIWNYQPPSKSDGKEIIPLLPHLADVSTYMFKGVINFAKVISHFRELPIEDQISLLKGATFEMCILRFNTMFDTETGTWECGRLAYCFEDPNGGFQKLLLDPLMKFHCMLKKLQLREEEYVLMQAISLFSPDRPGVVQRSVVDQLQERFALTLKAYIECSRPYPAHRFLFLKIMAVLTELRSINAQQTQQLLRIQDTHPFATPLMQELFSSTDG
SMILES,Potency [1],Potency [2],Potency [3],Potency [4],Potency [5],outcome [6],Potency [7],Potency [8],outcome [9],Potency [10],outcome [11],Potency [12],outcome [13],Potency [14],Potency [15],Potency [16],outcome [17],max activation [18] [%],Potency [19],Potency [20]
CCOC(=O)COc1ccc(Cl)cc1Cl,inactive,inactive,inactive,inactive,inactive,inactive,inactive,inactive,inactive,inactive,inactive,inactive,inactive,inactive,inactive,inactive,–,–,–,–
CC(C)(O)C(Cl)(Cl)Cl,inactive,inactive,inactive,inactive,inactive,inactive,inactive,–,–,inactive,inactive,–,inactive,inactive,inactive,inactive,inactive,-2.13,inactive,inactive
CNC(=O)NC(O)C(Cl)(Cl)Cl (stereo unspecified),inactive,inactive,inactive,inactive,inactive,inactive,inactive,inactive,inactive,inactive,inactive,inactive,–,inactive,inactive,inactive,inactive,-4.06,inactive,inactive
CCCCCCC1CCOC1=O (stereo unspecified),inactive,inactive,inactive,inactive,inactive,inactive,inactive,inactive,inactive,inactive,inactive,inactive,–,inactive,inactive,inactive,inactive,–,–,–
O=C(Cl)CCl,inactive,inactive,inactive,inactive,inactive,inactive,inactive,inactive,–,inactive,inactive,inactive,inactive,inactive,inactive,inactive,inactive,–,–,–
COP(=O)(O)OC,inactive,inactive,inactive,inactive,inactive,inactive,inactive,inactive,inactive,inactive,inactive,inactive,inactive,inactive,inactive,inactive,–,–,–,–
CCCOC(=O)c1cncn1C(C)c1ccccc1 (stereo unspecified),inactive,inactive,inactive,inactive,inactive,inactive,inactive,inactive,–,inactive,inactive,inactive,inactive,–,inactive,inactive,inactive,–,–,–
CS(=O)(=O)c1ccc(C(=O)C2C(=O)CCCC2=O)c(Cl)c1COCC(F)(F)F,inactive,inactive,inactive,inactive,inactive,inactive,inactive,inactive,inactive,inactive,inactive,inactive,–,inactive,inactive,28.3 µM (active),inactive,–,–,–
